Bioassay records deposited in PubChem by several laboratories.
HIV RNase H inh-1 – inhibitors of HIV-1 reverse transcriptase RNase H | RT-RNase H RNA/DNA duplex cleavage, fluorescence | P04585 | inhibition, % at 10 µM | 65,000 compounds, 1.9% hits | AID 565; in the data active = inhibition above about 50%
RmlCD inh mix – RmlC/RmlD inhibition, mixture screen | AID 1532 | inhibition, % at 5.5 µM | RmlC/RmlD coupled enzyme inhibition, 384-well mixture HTS | 110,000 compounds, 0.39% hits; in the data active = inhibition above about 30%, passing the limit was not always enough
HIV RNase H inh-2 – confirmation of HIV-1 reverse transcriptase RNase H inhibitors | shares compounds with HIV RNase H inh-1 | Recombinant RT RNase H, fluorescent RNA/DNA duplex cleavage | inhibition, % at 10 µM | 1,000 compounds, 39% hits | AID 651; in the data active = inhibition above about 48%
Starred values were filed as active, the others as inactive; ? = inconclusive; / = not tested or not shown. This is one part of a sample in which hits are shown more often than they occur.

SMILES	HIV RNase H inh-1	RmlCD inh mix	HIV RNase H inh-2
Cc1nn(C)c(C)c1C(=O)NN	/	1	/
CCOC(=O)C1=C(C)N(C)C(=O)C1CC(=O)O (stereo not drawn)	/	-10	/
CCc1ccc(C2C(C#N)=C(N)SC(N)=C2C#N)s1	11	-47	/
c1ccc(OCc2nn3c(C4CCCCC4)nnc3s2)cc1	64*	-2	29
O=C(O)C(O)c1ccccc1 (stereo not drawn)	/	-34	/
CCN(CC)Cc1nc2c(c(=O)[nH]1)C1(CCCCC1)Cc1ccccc1-2	-1	-13	/
COc1ccccc1N=c1oc2c(OC)cccc2cc1C(=O)NCc1ccco1	70*	3	72*
c1ccc(Cn2nnc3c(N4CCCC4)ncnc32)cc1	-15	-9	/
CCOc1cc(/C=C(\C#N)c2[nH]nc(N)c2C#N)ccc1O	/	-7	/
C=CCn1c(-c2ccc(Cl)cc2)c[nH]c1=S	-26	1	/
Cc1ccc(-c2nc3ncccc3o2)cc1NC(=O)COc1ccccc1	/	-12	/
O=C(CN1C(=O)c2ccccc2C1=O)Nc1ccc(-c2nc3ccccc3o2)cc1	66*	11	1
Cc1cc(C(=O)CSc2nnnn2-c2ccccc2)c(C)n1CC1CCCO1 (stereo not drawn)	9	-8	/
Cc1ccc(CSc2nc3c(cc2C#N)CCC3)cc1	/	-9	/
Cc1c(Cl)cccc1N=c1c([N+](=O)[O-])nn(-c2ccccc2)n1O	/	-7	/
c1ccc2[nH]c(CN3CCOCC3)nc2c1	/	-8	/
Cc1ccnc(NC(=O)CCC(=O)N(CC(=O)NC2CCCCC2)CC2CCCO2)c1 (stereo not drawn)	-3	15	/
Cc1ccc(S(=O)(=O)N/N=C/c2cn(C)nc2C)cc1	/	1	/
COc1ccc2cc3cc(C(=O)Nc4ccccc4N4CCN(C)CC4)oc3nc2c1	-9	-6	/
Cc1nc2cc(C(=O)O)ccc2s1	4	5	/
Cc1ccc2[nH]c(=O)c(CN(CCc3ccccc3)C(c3nnnn3Cc3ccco3)C(C)C)cc2c1 (stereo not drawn)	20	/	/
Cn1c(-c2ccc3c(c2)OCO3)cnc1NC(=O)CCC(=O)NCCc1ccccc1	84*	-6	42
O=C(NC(=S)NCCN1CCOCC1)c1cccc(Cl)c1	/	-4	/
COc1ccc(-n2c(SCC(=O)N3CCCC3)nc3c([nH]c4ccccc43)c2=O)cc1	87*	/	88*
CC1CCCCN1Cc1ccc(N)cc1 (stereo not drawn)	/	-7	/
SMILES	HIV RNase H inh-1	RmlCD inh mix	HIV RNase H inh-2
O=C1CC(NCc2ccccc2F)C(=O)N1c1ccccc1 (stereo not drawn)	-6	-2	/
Cc1ccc(N2C(=O)C(Cl)=C(N3CCN(C)CC3)C2=O)c(C)c1	/	4	/
COc1ccc(Br)cc1C1CC(=O)N2CN(C)CSC2=C1C#N (stereo not drawn)	80*	8	64*
O=C(NCc1cccnc1)NC(C(F)(F)F)C(F)(F)F	2	-9	/
O=C(CCSCCC(=O)NCc1ccco1)NCc1ccco1	77*	10	47*
COc1cccc2sc(N3CCN(c4nc5ccccc5s4)CC3)nc12	71*	-2	?
COc1ccc(C2C(C#N)=C(N)N3C(=C2C#N)Sc2ccccc23)cc1 (stereo not drawn)	87*	-12	60*
CCOC(=O)CC(=O)CSc1nc2c(cc1C#N)CCCCC2	7	76	/
COc1ccc2[nH]c3nc(SCc4nnc(-c5ccc(C)cc5)o4)nnc3c2c1	60*	9	8
COc1cc2c(cc1OC)C1=NC(=O)CN1C(SCc1ccc(C)cc1)=N2	/	9	/
COc1ccc(C(=O)Nc2ccccc2C(=O)NC(C(=O)NCc2ccco2)C(C)C)cc1 (stereo not drawn)	82*	9	7
Cc1cc(-n2c(SCC(=O)NCc3cccs3)nc3n[nH]c(C)c3c2=N)ccc1Cl	18	?	/
O=C(N1CCOCC1)N1CCC(n2nnc3cc(F)ccc32)CC1	84*	14	34
COc1ccc(S(=O)(=O)Nc2ccc(O)c3ccccc23)cc1	92*	10	57*
CC(C)C(c1nnnn1Cc1ccccc1)N(CCCO)Cc1cc2cc3c(cc2[nH]c1=O)OCO3 (stereo not drawn)	89*	-12	11
COC(=O)c1cn(Nc2ncc(C(F)(F)F)cc2Cl)c(=O)c2ccccc12	/	18	/
Cc1c(C(=O)NCCCN2CCOCC2)sc2nc(-c3ccccc3)cn12	-8	/	/
N#Cc1c(N)nc2c(c1-c1cccnc1)CCCCC2	-13	-10	/
O=C(CN1CCN(Cc2ccccc2)CC1)c1ccccc1	/	-11	/
C=CCOC(=O)C1=C(C)Nc2nnnn2C1c1cc(OC)ccc1OC (stereo not drawn)	-25	-11	/
COc1ccc(-c2ccc(-c3noc(-c4ccccc4)n3)c(OC)n2)cc1	2	-307	/
C/C(=N\NC(=O)c1cccc(Cl)c1)c1cccc(NC(=O)c2ccco2)c1	/	0	/
O=C(NCc1cccnc1)c1cn(CCc2ccccc2)nn1	-3	4	/
